This is an account of results in PubChem BioAssay AID485294 (National Center for Advancing Translational Sciences (NCATS), 2010).

The whole screen tested about 370,000 compounds, of which about 150 (0.041%) were called active. Entries that show only a call come without a potency. Inconclusive results (about 14%) are left out. Calls follow the shape of the dose curve; as a rule, active = well fitted inhibition curve with a large enough effect; inconclusive = small, poorly fitted or top-dose-only effect; inactive = flat fitted curve, though single readings scatter. For the sample, actives were picked, then their nearest neighbours and some compounds at random.
Potency is read from the fitted curve at half-maximal effect.

Sequence of Beta-lactamase (Escherichia coli (strain K12)) (P00811 whole entry, looked up): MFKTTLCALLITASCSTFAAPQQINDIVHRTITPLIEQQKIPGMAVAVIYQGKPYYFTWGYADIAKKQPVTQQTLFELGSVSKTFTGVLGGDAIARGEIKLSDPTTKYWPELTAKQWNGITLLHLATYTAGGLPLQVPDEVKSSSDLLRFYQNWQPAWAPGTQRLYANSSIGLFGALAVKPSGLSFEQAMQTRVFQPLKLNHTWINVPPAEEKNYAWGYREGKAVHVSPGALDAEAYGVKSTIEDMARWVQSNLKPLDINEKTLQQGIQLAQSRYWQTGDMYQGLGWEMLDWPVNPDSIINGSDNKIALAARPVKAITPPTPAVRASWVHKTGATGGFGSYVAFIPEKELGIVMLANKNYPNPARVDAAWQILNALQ

In this test the target is Beta-lactamase (Escherichia coli (strain K12)) (UniProt P00811). The experiment in a line: qHTS Inhibitors of AmpC Beta-Lactamase (assay with detergent). Also: nearly all actives have a fitted effect of over 25% in size. As to conditions: AmpC hydrolysis of nitrocefin, absorbance 480 nm, 0.01% Triton; series mostly up to 114 µM. As to the method:
NIH Molecular Libraries Probe Production Network [MLPCN] NIH Chemical Genomics Center [NCGC] Assay Provider: Professor Brian Shoichet, UCSF Assay Overview: This aggregation profiling approach exploits the sensitivity of aggregate formation to detergent. Inhibition of b-lactamase is measured in the presence and absence of 0.01% Triton X-100. This particular assay had the prescence of 0.01% Triton X-100. See Pubchem assay "Promiscuous and Specific Inhibitors of AmpC Beta-Lactamase (assay without detergent)" for related screen. Compounds that inhibit only in the absence of detergent are considered likely promiscuous aggregators. A screen of 1,030 compounds was performed in Brian Shoichet's lab in 96-well format. AmpC activity was measured by following the absorbance at 480 nm. Nitrocefin is a chromogenic substrate: while nitrocefin is yellow (lmax 390 nm), the product of its hydrolysis is red (lmax 486 nm, 17,000 M-1). AmpC beta lactamase was provided by Shoichet Lab, UCSF.
Buffer: 20 mM phosphate buffer, pH 7.0 Triton X-100: No Detergent screen: 0.0001%, Detergent screen: 0.01%. Reagents/Controls: Buffer in columns 3 and 4 as negative control (no enzyme). 5.3 nM AmpC in columns 1, 2, 5-48. Titration of UCSF compound 9 control (from 10 mM, then 1:2) pin-transferred to column 2. Column 1 is neutral (100% activity). Assay Steps: Six uL of reagents were dispensed to 1536-well Greiner black clear bottom plates. Compounds and controls (23 nL) were transferred via Kalypsys PinTool. The plates were incubated for 15 min at room temperature, and then 2 uL of 800 uM solution of nitrocefin was added to start the reaction. The plates were immediately transferred to and read every 20 seconds for 4 min on ViewLux (Perkin-Elmer) High-throughput CCD imager using 480 nm absorbance protocol. During dispense, reagent bottles were kept submerged into 4 deg C water bath. Keywords: NIH Roadmap, MLSCN, MLI, MLSMR, qHTS, NCGC, AmpC Beta-Lactamase, Aggregation
Background: qHTS replaces the single test concentration by a dilution series.
For `COc1cc(NS(=O)(=O)c2ccc3c(c2)OCC(C(=O)N2CCCC2)O3)cc(OC)c1` (stereo not given), the Potency result was “inactive”. Next, `CCc1ccccc1NC(=O)Cn1c(=O)n(CC2CCC(C(=O)NCCc3ccccc3)CC2)c(=O)c2ccccc21` (stereo not given): “inactive”. For `COc1ccc(Cl)cc1S(=O)(=O)N1CCC(c2ccncc2)CC1`, the Potency result is “inactive”. Then `O=P(O)(CN1CCCCCC1)C1Cc2ccccc2C1`, with 50.1 µM (active). Turning to `Cc1ccc(C(=O)NCCSc2c(C)[nH]c3ccccc23)cc1C`, the Potency result is “inactive”. Then `CCOc1ccc(Nc2c(S(=O)(=O)c3ccccc3)cnc3ccccc23)cc1`, with “inactive”; and `CC1CCN(S(=O)(=O)c2ccc3c(c2)N(CC(=O)NCCc2ccccc2)C(=O)CO3)CC1`, with “inactive”; and `O=c1cc2nc(-c3ccccc3)nc(SCCOc3ccc(Cl)cc3)n2[nH]1`, with “inactive”. On to `COc1ccccc1NC(=O)COC(=O)COc1ccccc1F`, for which the Potency entry is “inactive”. Next, `CCOc1cc(C2C(C(=O)OC)=C(C)NC3=C2C(=O)c2ccccc23)ccc1O` (stereo not given): “inactive”; `CCCCN(CC)CCCNC(=O)c1nn(C)c2c1CS(=O)(=O)c1ccccc1-2`: “inactive”; `CN1C(=O)/C(=C\c2cc(Br)cs2)c2ccccc21`: “inactive”. As for `O=C(Nc1c(C(=O)N2CCN(c3ccc(F)cc3)CC2)oc2ccccc12)c1ccco1`, the Potency entry was “inactive”.

For the compound `CCCn1c(=N)c(C(=O)NCc2ccccc2)cc2c(=O)n3cccc(C)c3nc21`, the Potency entry is “inactive”. For `COc1ccccc1-c1cc2nc(C)c(CCC(=O)NC3CCCCC3)c(C)n2n1`, the Potency entry was “inactive”.

Take `COCCCNC(=O)c1c(NC(=O)c2cc(=O)c3cc(C)c(C)cc3o2)sc2c1CCCC2`: the Potency result was “inactive”.

As for `COC(=O)c1c(NC(=O)c2cc(=O)c3c(C)cc(C)cc3o2)sc2c1CCCC2`, the Potency result was “inactive”. Take `CCc1ccc(N2C(=O)CN(S(=O)(=O)CC)CC2(C)C(=O)NC2CCCCC2)cc1` (stereo not given): the Potency entry was “inactive”. Next, `COc1ccc(-c2nc3sc(CCNC(=O)C(C)(C)C)c(C)n3n2)cc1`: “inactive”; `O=C(Nc1ccc(Br)cc1)c1ccc(Br)c(S(=O)(=O)NCc2ccccc2)c1`: “inactive”.
